Assay results: PubChem BioAssay (NCI)
This is part of a sample that, as a whole, favours compounds with a hit. Of some 83,000 tested, about 20% had one in any assay.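 Note: values are percent growth. 100 is the growth of untreated cells, values between 100 and 0 indicate rising inhibition; between -100 and 0 indicates cell death.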 Values without a mark were called inactive. Calls of active or inactive are those of the source. How the source made its calls: active means growth percent below 10; inactive means the rest.

Key:
Test in all cases: NCI-60 one-dose screen, 48 h (100 = growth as untreated, 0 = no growth, -100 = all killed)
Settings in all cases: 10 µM
NCI-H23 lung = system: NCI-H23 lung
NCI-H226 lung = system: NCI-H226 lung
NCI-H322M lung = system: NCI-H322M lung
HOP-62 NSCLC = system: HOP-62 NSCLC
NCI-H460 lung = system: NCI-H460 lung
HOP-92 NSCLC = system: HOP-92 NSCLC
NCI-H522 lung = system: NCI-H522 lung
A549/ATCC NSCLC = system: A549/ATCC NSCLC
786-0 renal = system: 786-0 renal
COLO 205 colon = system: COLO 205 colon

Row | SMILES | growth (NCI-H23 lung) | growth (NCI-H226 lung) | growth (NCI-H322M lung) | growth (HOP-62 NSCLC) | growth (NCI-H460 lung) | growth (HOP-92 NSCLC) | growth (NCI-H522 lung) | growth (A549/ATCC NSCLC) | growth (786-0 renal) | growth (COLO 205 colon)
1 | CCOC(=O)c1c(Cl)c2c(n1Cc1cccc(OC)c1)-c1oncc1CC2 | 50.5% | 56.9% | -7.41% (active) | 37.5% | 9.8% (active) | 31% | 5.7% (active) | 45% | 33.7% | 19.9%
2 | COCCOC(=O)NC(=O)Nc1ccc(/C(=N/O)c2ccc(Cl)cc2)cc1 | 29.2% | 33.3% | 30.5% | 19.2% | 7.81% (active) | 44.6% | -38.3% (active) | 15.4% | 22.3% | -42.6% (active)
3 | O=S(=O)(NC1c2ccccc2Oc2ccccc21)c1ccccc1 | 98% | 95.3% | 91.6% | 90.1% | 107% | 63.8% | 31.3% | 98.4% | 82.1% | 95.6%
4 | COc1ccccc1CNCCCN1C(=O)c2ccc3c4c(ccc(c24)C1=O)C(=O)N(CCCNCCNCCCN)C3=O | 6.85% (active) | 39.9% | 27.9% | 40.4% | 6.29% (active) | 66.3% | -0.0156% (active) | 6.04% (active) | 45.4% | -59.4% (active)
5 | COc1cccc(C(=O)NNc2nc(N3CCN(C4CCCCC4)CC3)nc(N3CCN(C(c4ccccc4)c4ccccc4)CC3)n2)c1 | 41.5% | 73.7% | 74.5% | 45.2% | 46.1% | 45.5% | 60.5% | 35.8% | 53% | 14.2%
6 | C=C1C(=O)O[C@H]2[C@H]1CC/C(COC(=O)OCCCCCOC(=O)OC/C1=C/CC[C@@]3(C)O[C@H]3[C@H]3OC(=O)C(=C)[C@@H]3CC1)=C\CC[C@@]1(C)O[C@@H]21 | -37.5% (active) | -33% (active) | 50.9% | 9.65% (active) | -19.9% (active) | -49.6% (active) | -66.2% (active) | 44.3% | -63.8% (active) | -85% (active)
7 | CCn1nc(-c2ccccn2)c2cccnc2c1=S | 36.8% | 93.8% | 87.3% | 98% | 53.7% | 73.4% | 70.5% | 44.8% | 106% | 30.9%
8 | CC(C)=C1CCC(C)C/C1=N\N=C(N)N (stereo not given) | 105% | 97.9% | 97.1% | 101% | 102% | 85.8% | 90.8% | 91.8% | 93.3% | 108%
9 | COc1cc(Cn2c(-c3ccccc3)c(Cl)c3c2-c2oncc2CC3)cc(OC)c1 | 72.2% | 109% | 68.5% | 102% | 46.3% | 51.7% | 9.45% (active) | 53.5% | 74.7% | 113%
10 | N#CN1CC[C@H](C(=O)Nc2ncc(-c3ccncc3)s2)C1 | -22% (active) | -9.42% (active) | 11.1% | -7.49% (active) | 3.58% (active) | -0.157% (active) | -37.8% (active) | -32.4% (active) | 5.77% (active) | -55.4% (active)
11 | Cc1ccccc1C1=N[C@@H](Cc2ccccc2)C(=O)c2c(nc3ccccn23)N1 | 95.3% | 98.9% | 106% | 93.4% | 103% | 90.5% | 121% | 91.7% | 101% | 107%
12 | COc1cc(-c2nc3ccccc3[nH]2)ccc1OCc1nnc(-c2ccc(Br)cc2)o1 | 95.8% | 121% | 88.8% | 106% | 82.2% | 92.6% | 93.9% | 90.2% | 90.2% | 91.2%
13 | Cc1ccc(S(=O)(=O)N2CCc3ccccc3CC2)cc1 | 54.5% | 54.3% | 99% | 97.9% | 90.8% | 71.9% | 74.1% | 72.1% | 79.3% | 81%
14 | COc1cccc2c1O/C(=C\c1ncc([N+](=O)[O-])n1C)C2=O | -20.4% (active) | -16.4% (active) | 23.9% | -28.5% (active) | -34.1% (active) | -36.8% (active) | -56.8% (active) | -23.8% (active) | -28.7% (active) | -57.8% (active)
15 | COc1ccc(C2C=C(c3ccc(OC)c(OC)c3)N=C3SC=CN32)c(Br)c1 (stereo not given) | 89.3% | 70.7% | 87.5% | 103% | 87.5% | 77.5% | 60.8% | 82.3% | 92.3% | 94.8%
16 | NC1CCC(Nc2nc(NCc3ccc(-c4cccs4)nc3)c3ncn(C4CCCC4)c3n2)CC1 (stereo not given) | -33.8% (active) | -9.23% (active) | 19% | -2.05% (active) | 3.28% (active) | -13% (active) | -52.6% (active) | 4.31% (active) | 0.15% (active) | -51.4% (active)
17 | COc1ccccc1NC1=C(N2CCCCC2)C(=O)c2ccccc2C1=O | 98.7% | 84.5% | 80.9% | 98.8% | 87.9% | 57.9% | 82.5% | 74.4% | 87.5% | 92.3%
18 | O=C(Nc1cccc(Cl)c1)Nc1cc2ncncc2cc1OCc1cccc(F)c1 | 20.6% | 37.1% | 15.5% | -4.3% (active) | 4.36% (active) | -4.78% (active) | -8.47% (active) | 2.26% (active) | 39% | -69.6% (active)
19 | Cc1ccc(-c2cc(C(=O)Nc3ccc(S(=O)(=O)N4CCCCC4)cc3)[nH]n2)c(O)c1 | 55.4% | 76.5% | 89.3% | 90.7% | 51.6% | 56.1% | 72.1% | 52.2% | 62.3% | 55.3%
20 | CCN1CCOC1C(C)C (stereo not given) | 102% | 109% | 103% | 99.5% | 107% | 114% | 97.1% | 101% | 94.2% | 110%
21 | O=C(CCc1ccccc1)N1CCN(C(=O)CCc2ccccc2)CC1 | 101% | 99.3% | 95.2% | 105% | 114% | 84.1% | 98.3% | 99.9% | 94.6% | 102%
22 | Cc1ccc2nc3[nH]c(=O)[nH]c(=O)c3c(N)c2c1 | 91.9% | 100% | 73.3% | 84.3% | 81.2% | 76% | 83.9% | 89% | 78.7% | 91.2%
23 | COc1ccc2oc(=O)cc(C(c3ccc[nH]3)c3ccc[nH]3)c2c1 | 26% | 7.92% (active) | 27.7% | 4.73% (active) | 4.57% (active) | 32.6% | -23.1% (active) | -7.88% (active) | 17.2% | -71.5% (active)
24 | COc1ccc(-c2nc3sc(-c4ccccc4)c(-c4ccccc4)n3c2/C=C/c2ccc(F)cc2)cc1 | 97% | 107% | 103% | 95.9% | 92.9% | 94.5% | 106% | 83.8% | 100% | 99.6%
25 | C=CCOc1ccc2c(c1)CC=C1[C@@H]2CC[C@]2(C)C(=O)/C(=N/O)C[C@@H]12 | 95.1% | 96.1% | 81.2% | 103% | 60.3% | 101% | 80.7% | 84.3% | 79.2% | 91.3%
